This is a sample that favours compounds with a hit; in the whole collection about 0.53% have one here.
GLS inhibitor = glutaminase GLS (human) inhibition. O94925. GLS enzymatic activity, qHTS titration. Potency, µM (series often up to 45.5 µM), for inactives: at the top dose activity change, negative = inhibition, most hits filed as inhibitors. 0.21% of 410,000 active; note: potency is the fitted concentration of half-maximal effect
Target sequence (O94925 whole entry, looked up): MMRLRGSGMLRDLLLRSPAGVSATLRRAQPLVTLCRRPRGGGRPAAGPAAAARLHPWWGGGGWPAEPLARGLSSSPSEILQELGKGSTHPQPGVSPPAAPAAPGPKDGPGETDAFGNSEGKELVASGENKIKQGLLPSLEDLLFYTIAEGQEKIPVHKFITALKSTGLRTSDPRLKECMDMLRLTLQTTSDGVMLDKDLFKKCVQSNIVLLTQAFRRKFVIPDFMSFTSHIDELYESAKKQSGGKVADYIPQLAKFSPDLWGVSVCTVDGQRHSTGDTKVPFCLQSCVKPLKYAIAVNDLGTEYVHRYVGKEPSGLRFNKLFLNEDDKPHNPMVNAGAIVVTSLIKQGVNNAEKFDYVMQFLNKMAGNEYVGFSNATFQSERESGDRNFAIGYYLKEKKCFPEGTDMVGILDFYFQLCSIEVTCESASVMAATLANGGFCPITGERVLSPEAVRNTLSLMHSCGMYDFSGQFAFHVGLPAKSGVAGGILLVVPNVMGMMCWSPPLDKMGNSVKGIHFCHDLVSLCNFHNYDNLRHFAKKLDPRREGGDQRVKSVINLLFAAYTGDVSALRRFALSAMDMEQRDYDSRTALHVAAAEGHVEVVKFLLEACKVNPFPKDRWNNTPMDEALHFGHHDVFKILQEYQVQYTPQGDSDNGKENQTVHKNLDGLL
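Assay buffer: 45 mM KH2PO4 pH 8.2, 0.02% Tween-20. hKGA acts on L-glutamine (1 mM solution added); product glutamate is reported by an oxidase/peroxidase Amplex Red coupling, with fluorescence taken at baseline and 30 min.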
Tb PGK inh = blocks T. brucei phosphoglycerate kinase; P07378; PGK/GAPDH coupled, Kinase-Glo luminescence, 60 min; Potency, µM (top dose mostly 57.5 µM), for inactives: at the top dose activity change, negative = inhibition, actives largely listed as inhibitors; 0.043% of 380,000 active; AID 602233; note: potency is the fitted concentration of half-maximal effect; nearly all actives have a fitted effect of over 60% in size
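Recombinant glycosomal PGK reaction used 1,3-bisphosphoglycerate generated in-well by GAPDH (100nM final) in 100mM TEA pH 7.6, 5mM MgCl2, 0.01% Tween-20. After 60 minutes at room temperature, ATP was read by Kinase-Glo Plus luminescence end-point.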
USP1 inh = USP1/UAF1 (human) deubiquitinase inhibition; O94782; recombinant USP1/UAF1, Ub-Rhodamine cleavage fluorescence; 0.23% of 390,000 active; Potency, µM (series often up to 57.1 µM), for inactives: top-dose activity change, negative = inhibition, usual class: inhibitors; note: potency is the fitted concentration of half-maximal effect; nearly all actives have a fitted effect of over 60% in size
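1 nM enzyme complex + cpd, 15 min RT; start with Ub-Rho 150nM final; kinetic fluorescence ex 480/em 540, 6 reads q60 s. Buffer 50mM HEPES pH 7.8, 0.5mM EDTA, 0.1 mg/ml BSA, 1mM TCEP, 0.01% Tween-20.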
PI4K2A inh = PI4K2A (human) kinase inhibition. purified PI4K2A, ADP-Glo luminescence, 1 h; stronger effect = lower value. activity change, negative = inhibition, % at 76.9 µM. 0.13% of 420,000 active; in the data active = activity change below about -50%; inconclusive = mostly about -30% to -49%;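 note: -100% = wells without enzyme as full effect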
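In this quantitative HTS, ADP production by PI4K2A was quantified luminescently after 1 h at ambient temperature; 100 microM adenosine served as plate-quality control.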
* = called active by the depositor; i = inactive; u = inconclusive; x = no result given; [ ] = another dose, or the depositor's remark. Unless noted, calls come from the whole dose curve; as a rule, active = well fitted curve in the direction sought with a large enough effect; inconclusive = small, poorly fitted or top-dose-only effect, or another doubt; inactive = no such curve, though single readings can be large; an effect the other way counts as inactive or inconclusive. Unless noted, % is set by controls: 0 for no effect and ±100 for the full control effect.

SMILES	GLS inhibitor	Tb PGK inh	USP1 inh	PI4K2A inh
CCc1sc(C(C2C(=O)CC(C)(C)CC2=O)C2C(=O)CC(C)(C)CC2=O)cc1[N+](=O)[O-]	7.08µM*	1.6%	-23.1%	-16.4
COc1cc2c(C#N)c(N3CCN(c4ccccc4OC)CC3)nc(N)c2c(N)n1	4.8%	6.8%	-5.8%	-54.7*
COC(CNC(=O)c1cccnc1)OC	0.4%	3.2%	-15.3%	-1.8
O=C(OCC1OC(OC(=O)c2cc(O)c(O)c(OC(=O)c3cc(O)c(O)c(O)c3)c2)[C@@H](OC(=O)c2cc(O)c(O)c(OC(=O)c3cc(O)c(O)c(O)c3)c2)C(OC(=O)c2cc(O)c(O)c(OC(=O)c3cc(O)c(O)c(O)c3)c2)C1OC(=O)c1cc(O)c(O)c(OC(=O)c2cc(O)c(O)c(O)c2)c1)c1cc(O)c(O)c(OC(=O)c2cc(O)c(O)c(O)c2)c1 (stereo partly specified)	27.9%	x	x	x
CSCCC(NC(=O)[C@H](Cc1c[nH]c2ccccc12)NC(=O)CNC(=O)[C@H](CCSC)NC(=O)[C@H](Cc1ccc(OS(=O)(=O)O)cc1)NC(=O)[C@@H](N)CC(=O)O)C(=O)N[C@@H](CC(=O)O)C(=O)N[C@@H](Cc1ccccc1)C(N)=O (stereo partly specified)	-20.4%	x	x	x
CCN(CC)c1ccc(C(=C2C=CC(=[N+](CC)CC)C=C2)c2ccc(N(CC)CC)cc2)cc1	-6.8%	u	u	-70.7*
O=C(O)c1cccc(NS(=O)(=O)c2ccc3nnn(O)c3c2)c1	-3.3%	i	-11.4%	7.6
O=C(Nc1ccccc1Cl)c1c(F)c(F)c(F)c(F)c1F	-7.0%	-10.9%	-12.2%	12.5
CC(=O)/C(N=Nc1ccc(SC(F)F)cc1)=C(\C)O	9.6%	-2.5%	-0.5%	-2.0
NC(=O)c1ccc(N=C2C(=O)Nc3ccc([N+](=O)[O-])cc32)cc1	0.2%	-7.7%	14.1µM*	u
CCCCCCCCCCCCCCCCCCOP(=O)([O-])OC1CC[N+](C)(C)CC1	0.4%[20 µM]	x	x	x
CCN(CC)c1ccc(/C=N/NS(=O)(=O)c2ccc(C)c([N+](=O)[O-])c2)cc1	u	-5.6%	-20.7%	-2.1
CN(C)Cc1cc(O)c(CN(C)C)cc1O	14.1µM*	-21.3%	u	-22.6
Nc1ccc(Nc2ccccc2)c(S(=O)(=O)O)c1	u	-24.7%	-18.9%	-1.3
O=C1CCCC2=C1C(c1ccco1)Nc1ccc3ccccc3c12 (stereo unspecified)	11.2µM*	u	0.6%	-13.2
O=C(O)c1ccc(N/N=C/c2ccncc2)cc1	21.6%	-10.0%	-12.4%	-17.4
COc1cc(/C=C2\C(=O)N(c3cccc(C(=O)O)c3)N=C2C)ccc1OCc1ccccc1	0.3%	-8.7%	u	-59.0*
Cc1cccc[n+]1CC(=O)/C=C1\N(C)c2ccccc2C1(C)C	0.8%	-0.5%	-19.5%	-3.0
Cc1cc(Cl)ccc1N1C(=O)CC(NNC(=O)c2cccnc2)C1=O (stereo unspecified)	7.08µM*	1.5%	-8.7%	6.3
O=S(=O)(NCCc1csc2nc(-c3ccc(Cl)cc3)nn12)c1cccs1	u	i	-24.1%	-3.9
Cn1c(/C=C/c2ccccc2)nc2ccccc21	2.6%	i	-20.0%	-66.2*
CSc1ccc(/C=C/c2nc3ccccc3n2S(=O)(=O)c2ccc(F)c(C)c2)cc1	4.8%	u	u	u
C[n+]1cccc2cccc([O-])c21	u	-16.5%	6.31µM*	u
COc1ccc(C(=O)c2nccc3cc(OC)c(OC)cc23)cc1OC	9.7%	-6.3%	14.1µM*	u
CON=C(C(=O)NC1C(=O)N2C(C(=O)O)=C(CSc3nc(=O)c(=O)[nH]n3C)CSC12)c1csc(N)n1 (stereo unspecified)	17.8µM*	u	7.0%	-8.2
SMILES	GLS inhibitor	Tb PGK inh	USP1 inh	PI4K2A inh
CCOc1cc(N2CCOCC2)c(OCC)cc1NC(=O)c1cccc(N(C)C)c1	1.2%	4.7%	-6.7%	3.4
COc1cccc2c1C(=O)c1c(O)c3c(c(O)c1C2=O)C[C@](O)(C(C)=O)C[C@H]3O[C@@H]1C[C@@H](N)[C@@H](O)[C@@H](C)O1	8.8%	-16.4%	12.6µM*	-10.6
CCCC(=O)O[C@]1(C(=O)COC(=O)CC)[C@@H](C)C[C@H]2[C@@H]3CCC4=CC(=O)C=C[C@@]4(C)[C@@]3(F)[C@H](O)C[C@@]21C	-20.4%	x	x	x
CC(=O)SC[C@@H](C)C(=O)N1CCC[C@H]1C(=O)N[C@@H](Cc1ccccc1)C(=O)O	-13.0%	x	x	3.6
CCN(CC(=O)Nc1c(F)cccc1F)C(=O)/C=C/c1ccc2ccccc2n1	10µM*	u	u	u
CCSC(=O)N=Nc1ccc(O)cc1	-4.0%	-1.9%	31.6µM*	-10.4
Oc1ccc(/C=N/NC(=S)Nc2cccnc2)c(O)c1O	4.47µM*	-9.5%	u	-3.0
O=C(O)c1ccccc1NCCc1ccccc1	x	x	x	1.9
Cn1cnc(S(=O)(=O)N2CCC(C(=O)Nc3ccc(Cl)c(C(F)(F)F)c3)CC2)c1	8.0%	-4.2%	u	1.6
Cc1ccc(CSc2cn(CC(=O)N3CCCCCC3)c3ccccc23)cc1	-7.9%	-1.4%	-5.9%	-3.3

Screening data (PubChem BioAssay)
